# Assay outcomes as filed in PubChem.
# HPGD block: HPGD (human) dehydrogenase inhibition | P15428 | purified HPGD, NADH fluorescence kinetic, PGE2 substrate | Potency, µM, inactives show at the highest dose activity change, negative = inhibition, hits mostly inhibitors | 150,000 compounds, 4.3% hits; active = well fitted inhibition curve with a large enough effect, not every such curve was filed as active; inconclusive = small, poorly fitted or top-dose-only effect, or another doubt; inactive = no such curve, though single readings can be large or run the other way; also: potency is read from the fitted curve at half-maximal effect; % is scaled to controls: 0 for no effect and ±100 for the full control effect
# Target sequence (P15428 whole entry, looked up): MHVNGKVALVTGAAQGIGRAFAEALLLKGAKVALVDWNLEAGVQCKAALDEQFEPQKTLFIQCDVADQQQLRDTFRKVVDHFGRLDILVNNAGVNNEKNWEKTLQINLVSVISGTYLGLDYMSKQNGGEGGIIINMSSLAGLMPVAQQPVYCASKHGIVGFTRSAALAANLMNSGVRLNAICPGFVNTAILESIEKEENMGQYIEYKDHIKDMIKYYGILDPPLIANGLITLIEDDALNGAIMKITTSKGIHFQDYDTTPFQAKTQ
#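 NADH formation kinetics: reaction with 30 uM PGE2 and 1 mM NAD+ (final), 20 nM enzyme, Tris-HCl pH 8 with Tween 20, after 15 min compound preincubation at room temperature. Fluorescence change, last versus first of five reads.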
# Tau fluor counter: counter-screen for tau fibril formation inhibitors; tau K18 P301L Alexa594 fluorescence, heparin fibrillization; Potency, µM (highest dose often 57.7 µM), without a hit: top-dose activity change, negative = decrease; 280,000 compounds, 0.93% hits; also: potency is read from the fitted curve at half-maximal effect; % is scaled to controls: 0 for no effect and ±100 for the full control effect; nearly all actives have a fitted effect of over 55% in size
#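 Human tau K18 P301L (15 uM unlabeled, 0.24 uM Alexa 594-labeled) in 100 mM sodium acetate pH 7 with 20 uM heparin, 6 hr at 37 C. ThT 30 uM added, 1 hr ambient; Alexa 594 FP and total fluorescence read at 555/632 nm.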
# Tau FP inhib: inhibitors of human tau fibril formation; P10636; K18 P301L tau heparin fibrillization, Alexa594 FP, 6 h; Potency, µM (top dose mostly 57.7 µM), for the others: at the highest dose activity, negative = inhibition, actives largely listed as inhibitors; 280,000 compounds, 0.39% hits; AID 1468; also: potency is read from the fitted curve at half-maximal effect; % is scaled to controls: 0 for no effect and ±100 for the full control effect; nearly all actives have a fitted effect of over 55% in size
# Target sequence (P10636 561-689 P618L limits assumed): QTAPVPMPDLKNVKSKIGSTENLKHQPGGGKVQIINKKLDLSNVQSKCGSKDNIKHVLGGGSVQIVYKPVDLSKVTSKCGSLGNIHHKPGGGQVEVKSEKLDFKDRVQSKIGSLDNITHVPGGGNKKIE
#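 Steps: dispense K18 P301L tau (15 uM plus 0.24 uM Alexa 594 tracer, final) in pH 7 sodium acetate; add compound; add heparin (20 uM final); incubate 6 hr, 37 C; add ThT (30 uM final); after 1 hr ambient, read FP.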
# Tau ThT inhib: tau fibrillization inhibition (ThT binding) | recombinant tau K18 P301L (four-repeat tau fragment), heparin-induced fibrillization, ThT fluorescence | AID 1460 | 270,000 compounds, 2.1% hits | Potency, µM (doses to about 57.4 µM), without a hit: top-dose activity, negative = inhibition, hits mostly inhibitors | P10636; also: potency is read from the fitted curve at half-maximal effect; % is scaled to controls: 0 for no effect and ±100 for the full control effect; nearly all actives have a fitted effect of over 55% in size
#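 Heparin-induced fibrillization of the P301L-mutant K18 repeat-domain fragment of human tau was followed by ThT binding in quantitative high-throughput format.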
# ALDH1A1 block: blocks purified human ALDH1A1 activity; Potency, µM (doses to about 75.3 µM), for inactives: at the top dose activity, negative = inhibition, actives largely listed as inhibitors; P00352; 220,000 compounds, 7.3% hits; AID 1030; Purified ALDH1A1, NADH fluorescence, propionaldehyde substrate; active = well fitted inhibition curve with a large enough effect, not every such curve was filed as active; inconclusive = small, poorly fitted or top-dose-only effect, or another doubt; inactive = no such curve, though single readings can be large or run the other way;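 also: potency is read from the fitted curve at half-maximal effect; plate controls were no enzyme wells and a reference inhibitor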
# NPSR antagonist: antagonists of human neuropeptide S receptor cAMP signaling | 220,000 compounds, 1% hits | CHO-NPSR cells, cAMP TR-FRET, antagonist mode | Potency, µM (top dose mostly 38.3 µM), for the others: top-dose activity change, negative = inhibition, most hits filed as inhibitors | AID 1461; also: potency is read from the fitted curve at half-maximal effect; % is scaled to controls: 0 for no effect and ±100 for the full control effect; nearly all actives have a fitted effect of over 50% in size
# Target sequence (Q6W5P4 whole entry, looked up): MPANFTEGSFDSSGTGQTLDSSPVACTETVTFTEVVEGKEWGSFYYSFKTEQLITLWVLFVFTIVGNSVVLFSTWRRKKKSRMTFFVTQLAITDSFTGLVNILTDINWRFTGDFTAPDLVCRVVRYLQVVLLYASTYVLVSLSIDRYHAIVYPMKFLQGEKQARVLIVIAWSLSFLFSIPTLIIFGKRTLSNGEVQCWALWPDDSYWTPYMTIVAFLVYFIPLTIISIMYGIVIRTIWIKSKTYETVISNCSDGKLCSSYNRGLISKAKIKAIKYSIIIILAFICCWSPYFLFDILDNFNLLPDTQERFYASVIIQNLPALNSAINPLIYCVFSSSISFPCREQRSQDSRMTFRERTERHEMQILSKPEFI
# HPGD inh cf: confirmation of human HPGD inhibitors; shares compounds with HPGD block; recombinant HPGD, NADH fluorescence, PGE2 substrate; Potency, µM (highest dose often 57.1 µM), for the others: at the top dose activity change, negative = inhibition, most hits filed as inhibitors; 90 compounds, 90% hits; AID 2429; calls by dose curve
# * hit, by the source's call; ? = inconclusive; nt = no result given; [ ] = dose if it differs, or a comment. Rows were chosen to be rich in hits. Some 9.5% of all compounds tested hit in one or more screens of this group. Unless noted, calls follow the shape of the dose curve; as a rule, active = well fitted curve in the direction sought with a large enough effect; inconclusive = small, poorly fitted or top-dose-only effect, or another doubt; inactive = no such curve, though single readings can be large; an effect the other way counts as inactive or inconclusive.
SMILES,HPGD block,Tau fluor counter,Tau FP inhib,Tau ThT inhib,ALDH1A1 block,NPSR antagonist,HPGD inh cf
O=C(c1ccc(COc2ccccc2Br)cc1)N1CCCCC1,0.0447µM*,-11.8%,1.4%,?,?,-29.5%[46.1 µM],0.0891µM*
O=C(NCc1ccc2c(c1)OCO2)c1ccccc1,nt,-3.7%,-3.2%,-5.3%,8.5%,11.6%,nt
C/C(=C\c1ccccc1)C(=O)N1CCN(c2cccc(C(F)(F)F)c2)CC1,25.1µM*,-15.7%,5.4%,?,5.3%,-10.1%,nt
CC1=C(C)C[C@@]23CCCN2C(=O)CCC[C@H]3C1,5.4%,-2.8%[126 µM],3.2%[126 µM],-4.5%[126 µM],?,nt,nt
CCCNC(=O)OC[C@@H]1O[C@H](CCON=C(C)C)C=C[C@@H]1Oc1ccc(OC)cc1,nt,-18.1%[11.6 µM],-1.1%[11.6 µM],-16.1%[11.5 µM],15.8%[13.5 µM],nt,nt
Fc1ccccc1CSc1nc2ncc(Br)cc2[nH]1,0.794µM*,-18.4%,-1.5%,-12.2%,-15.4%,-11.4%[46.1 µM],0.631µM*
Cc1ccc(Nc2cc(C)nn2-c2nc(C)cc(C)n2)cc1,-4.0%,-13.6%,3.1%,?,-4.1%,0.794µM*,nt
Cc1cc(Br)c2c(c1)/C(=C/C(=O)c1cccs1)C(=O)N2,nt,-7.7%,-2.3%,?,?,-47.0%,nt
COC(=O)c1ccc(NS(=O)(=O)c2cc(C)ccc2OC)cc1,?,-1.4%,1.7%,3.4%,0.7%,-8.5%[46.1 µM],nt
O=C(c1ccc(N2CCCC2=O)cc1)N1CCCCCC1,0.224µM*,0.2%,-0.2%,-1.1%,?,-3.9%[46.1 µM],0.282µM*
COc1ccc(-c2cc(C(F)(F)F)n3nc(C(=O)N4CCCCC4)cc3n2)cc1OC,0.501µM*,-7.6%,4.4%,?,-11.4%,3.5%[46.1 µM],0.282µM*
COc1ccccc1C(=O)Nc1ccc(C(=O)N2CCCC2)cc1,1.41µM*,-8.0%,-6.0%,-9.2%,-4.6%,-10.9%[46.1 µM],1µM*
Cc1ccc(C)c(Cn2nnc3c(=O)[nH]c(C(=O)NCc4ccco4)nc32)c1,0.562µM*,-6.0%,?,-3.0%,-14.2%,0.9%[7.67 µM],0.316µM*
O=C(Nc1cccc(F)c1F)C1CCN(c2ncccn2)CC1,nt,-6.8%,2.3%,-8.1%,nt,nt,nt
CC1=NN(c2ccc(C)cc2C)C(=O)C1C(c1ccccc1O)C1C(=O)N(c2ccc(C)cc2C)N=C1C (centres undefined),-25.3%,-4.0%,-6.5%,-16.8%,-12.4%,8.9%,nt
O=C(CSc1nc2ncc(Br)cc2[nH]1)c1cccc([N+](=O)[O-])c1,7.94µM*,?,1.7%,?,?,-6.3%,2.24µM*
Cc1ccc(C)c(Nc2nnc(-n3nc(C)cc3C)c3ccccc23)c1,nt,-8.2%,2.9%,-10.7%,nt,nt,nt
Cc1ccc(CCNC(=O)C2CCC(CNc3c(N4CCC(C)CC4)c(=O)c3=O)CC2)cc1 (centres undefined),?,-4.2%,-6.6%,3.8%,-4.7%,-37.1%,14.1µM*
c1ccc2c(c1)OCC(c1csc3ncnc(N4CCCC4)c13)O2 (centres undefined),-8.2%,-12.0%,-5.2%,-13.5%,9.4%,?,nt
CC1CCN(c2c(NCC3CCC(C(=O)NCCc4ccccc4)CC3)c(=O)c2=O)CC1 (centres undefined),6.31µM*,-10.5%,2.9%,-5.1%,-0.4%,-1.8%,6.31µM*
Cc1ccc(C(=O)N2CCC(Cc3ccccc3)CC2)cc1[N+](=O)[O-],nt,-6.8%,8.5%,-12.4%,14.1µM*,-19.6%,nt
O=C(c1ccc(N2CCCC2=O)cc1)N1CCN(c2ccccc2)CC1,-2.6%,-6.1%,-1.2%,-13.3%,8.9%,-3.0%[46.1 µM],nt
CN(C)C(=O)c1ccc(-c2nc(Nc3ccncc3)c3ccccc3n2)cc1,0.159µM*,-18.2%,-7.5%,-3.4%,0.6%,nt,0.112µM*
O=c1oc2ccccc2c2oc3cc(O)c(O)cc3c12,?,?,?,?,-5.3%,2.8%,nt
O=C1ON=C(c2ccccc2)/C1=C/c1ccc(-c2ccccc2[N+](=O)[O-])o1,1.58µM*,-25.7%,6.6%,?,10µM*,7.94µM*,0.447µM*
SMILES,HPGD block,Tau fluor counter,Tau FP inhib,Tau ThT inhib,ALDH1A1 block,NPSR antagonist,HPGD inh cf
Cc1cc(Br)ccc1NC(=S)N1CCOCC1,nt,2.6%,0.2%,-1.0%,nt,12.1%,nt
O=C1CC(c2cccc(Cl)c2)Cc2nc(N3CCOCC3)ncc21 (centres undefined),-28.1%,-14.6%,9.9%,-6.0%,-5.1%,-27.8%[46.1 µM],nt
O=C(NCCc1ccc(Cl)cc1)C1CCC(CNc2c(N3CCCCC3)c(=O)c2=O)CC1 (centres undefined),-27.6%,-16.7%,0.7%,-6.6%,-1.6%,-5.6%,17.8µM*
Cc1cc(C(=O)OCC(=O)N2CC(C)CC(C)C2)c(C)o1 (centres undefined),-8.4%,0.9%,-6.2%,-12.7%,14.1µM*,-0.1%[46.1 µM],nt
COc1ccc(Nc2nc(CN3CCOCC3)nc3sc4c(c23)CCC(C)C4)cc1OC (centres undefined),-4.1%,4.1%,4.0%,0.0%,10.5%,-6.1%,nt
CCCc1cc(C(=O)Nc2c(C)nn(Cc3c(Cl)cccc3Cl)c2C)no1,nt,-12.0%,-4.5%,-10.9%,nt,nt,nt
COc1ccccc1NC(=O)c1sc2nc(Cc3ccccc3)cc(C(F)(F)F)c2c1N,-7.4%,-20.9%,?,-19.4%,4.3%,-8.2%[46.1 µM],-17.8%
O=C(/C=C/c1c(Cl)nc2ccccn12)N1CCN(c2ccccc2F)CC1,nt,-1.4%,0.9%,-13.2%,3.1%,-1.7%,nt
O=C(Nc1ccc(C(=O)N2CCCCC2)cc1)c1ccc(Br)cc1,0.631µM*,-5.8%,-1.8%,-9.3%,14.1µM*,-1.5%[46.1 µM],0.355µM*
CCN1CCCC1CN(Cc1cc2ccc(C)c(C)c2[nH]c1=O)C(=O)Nc1ccccc1OC (centres undefined),-13.5%,-7.7%,-15.2%,?,12.6µM*,-12.8%[46.1 µM],nt
O=C(NCCc1ccccc1)C1CCC(CNc2c(N3CCCCC3)c(=O)c2=O)CC1 (centres undefined),6.31µM*,-8.1%,-0.9%,-3.4%,-15.7%,5.4%,6.31µM*
CCOC(=O)c1c(CSc2ccccc2)n(C)c2cc(Br)c(O)c(CN(C)C)c12,nt,-22.9%,-2.0%,-17.2%,nt,32.3%[7.67 µM],nt
Cc1cccc(-c2n[nH]c(=S)n2/N=C/c2ccc(C)o2)c1,15.8µM*,-11.0%,10.7%,-11.0%,?,-6.9%,nt
COc1ccc(N(CC(=O)NC2CCCC2)C(=O)Cn2nnc(-c3ccc(C)cc3)n2)cc1,2.1%,-17.6%,-5.6%,-16.4%,9.9%,-11.6%,nt
